# Assay results reported in PubChem BioAssay (Tox21).
# Records with an inconclusive call do not appear. Values without a mark were called inactive. Calls of active or inactive are those of the source. Calls follow the shape of the dose curve; as a rule, active = well fitted cell-killing curve with a large enough effect in the repeat runs; inconclusive = weak or mixed curves, or effect the other way; inactive = flat fitted curve, though single readings scatter.
# Assay: qHTS RealTime-Glo MT Cell Viability Assay in HEK293 cells - 16 hour (AID 1224872); also: nearly all actives have a fitted effect of over 50% in size; as to activity change, negative = cytotoxicity: top concentration of the series differs between compounds
# Details: RealTime-Glo luminescence; series mostly up to 76.8 µM; activity change, negative = cytotoxicity: at the top concentration
# From the text: National Center for Advancing Translational Sciences [NCATS]
# NIH Chemical Genomics Center [NCGC]
# U.S. Environmental Protection Agency [EPA]
# National Institutes of Environmental Health Sciences [NIEHS]
# National Toxicology Program [NTP]
# U.S. Food and Drug Administration [FDA]
# Measure of cell viability is critical in the cell-base assay. Analysis of cell viability is necessary for the characterization of cell responses to cytotoxic drugs and environmental stress. A RealTime-Glo MT Cell Viability Assay to monitor cell viability in real time of continues cell culture during 40 hours of compound treatment was used to screen Tox21 10K library compounds in Hek293 cells. The RealTime-Glo MT Cell Viability Assay is a nonlytic, homogeneous, bioluminescent method to measure cell viability in real time using a simple, plate-based method. The assay involves adding NanoLuc luciferase and a cell-permeant prosubstrate to cells in culture. Viable cells reduce the proprietary prosubstrate to generate a substrate for NanoLuc luciferase. This substrate diffuses from cells into the surrounding culture medium, where it is rapidly used by the NanoLuc Enzyme to produce a luminescent signal. The signal correlates with the number of viable cells, making the assay well suited for cytotoxicity studies.
# Tox21 Assay Protocol Summary:
# The mixture of Hek293 cell suspension and reagents were dispensed at 600cells/6 ul/well in 1536-well tissue culture treated black solid bottom plates using a Multidrop dispenser. After the assay plates were incubated at a 37 C/5% CO2 incubator for 5 hours, 23 nL of compounds dissolved in DMSO, positive and negative controls was transferred to the assay plate by a pintool work station. The plates were incubated at 37 C for 40 hours. The luminescence intensity were measured at 0h, 8h, 16h, 24h, 32h and 40h time points using ViewLux plate reader during compound treatment.
# % is scaled to controls: 0 for no effect and ±100 for the full control effect; potency is read from the fitted curve at half-maximal effect.
Structure (SMILES),Potency,"activity change, negative = cytotoxicity"
Oc1cccc(Nc2ccccc2)c1,22.8 µM (active),–
CCOc1cccc(-n2cc(C(=O)N3CCN(c4cc(C(=O)O)c5ccccc5c4)CC3)nc2-c2ccc(C)cc2)c1,–,-7.86%
CC(=O)Nc1ccc(C)cc1C,–,-5.03%
CC[N+](CC)(CCNC(=O)C(=O)NCC[N+](CC)(CC)Cc1ccccc1Cl)Cc1ccccc1Cl,–,3.43% [at 35.3 µM]
C=CC(C)(CCC=C(C)C)OC(=O)CC(C)C (stereo not given),–,-0.0167%
C=CC(=O)[O-].C=CC(=O)[O-].[Zn+2],–,-4.24%
Cc1ccccc1S,–,-16.2% [at 35.3 µM]
Cc1cc2c(OCC(CNC(C)(C)C)OC(=O)c3ccccc3)cccc2[nH]1 (stereo not given),–,-17.1% [at 35.3 µM]
CCCCCCCC/C=C\CCCCCCCCO,–,-2.21%
Cc1ccc(Cl)c(Nc2ccccc2C(=O)O)c1Cl,–,-0.404% [at 35.3 µM]
CCCCN(CCN(CCCC)C(=O)N1CCOCC1)C(=O)N1CCOCC1,–,-13.5% [at 35.3 µM]
Cc1cc(=O)c2c(O)c3c(O)cc(=O)c4c3c3c(cc(O)c1c23)C(C)(C)C=4O,–,-25.2% [at 15.8 µM]
Cc1c(C)c2c(c(C)c1OC(=O)CCC(=O)OCCO)CC[C@@](C)(CCC[C@H](C)CCC[C@H](C)CCCC(C)C)O2,–,-10.2% [at 35.3 µM]
CC(C)=CCC1C(=O)N(c2ccccc2)N(c2ccccc2)C1=O,–,5.02% [at 35.3 µM]
CC(CC1c2ccccc2CCc2ccccc21)CN(C)C (stereo not given),–,-19.9% [at 35.3 µM]
O=C(CCc1ccc(O)cc1)c1c(O)cc(O)cc1O,25.1 µM (active),–
O=C(Cn1ccnc1[N+](=O)[O-])NCCO,–,6.28% [at 35.3 µM]
CCOC(=O)c1ccc(O)c(O)c1,–,-4.43% [at 35.3 µM]
Cc1ccco1,–,12.5%
CCC=CC#N,–,5.82%

Structure (SMILES),Potency,"activity change, negative = cytotoxicity"
CCC(C)COC(=O)CC(C)C (stereo not given),–,-6.38%
CC(=O)Oc1ccc([N+](=O)[O-])cc1CCl,6.16 µM (active),–
COc1ncnc(NS(=O)(=O)c2ccc(N)cc2)c1OC,–,0.311% [at 35.3 µM]
C=C/C(C)=C/C/C=C(\C)CCC=C(C)C,–,-11.2%
O=C(O)CCc1nc(-c2ccccc2)c(-c2ccccc2)o1,–,4.39% [at 35.3 µM]
Cc1ccc(C(C)(C)O)cc1,–,-9.23%
CCCCCCC(C)(C)C(=O)O,–,0.956%
c1cc(N(CC2CO2)CC2CO2)ccc1Cc1ccc(N(CC2CO2)CC2CO2)cc1 (stereo not given),43.6 µM (active),–
C[C@]12CC[C@@H]3c4ccc(O)cc4CC[C@H]3[C@@H]1CC[C@@H]2OC(=O)CCC1CCCC1,49 µM (active),–
O=C=Nc1cccc(C(F)(F)F)c1,–,-12.8%
C1C[C@@H]2[C@H]3CC[C@H](C3)[C@@H]2C1,–,-6.59%
O=C(O)c1ccc(OCCCOc2ccc(C(=O)O)cc2)cc1,–,-1.94% [at 35.3 µM]
CC1(C)O[C@@H]2C[C@H]3[C@@H]4C[C@H](F)C5=CC(=O)C=C[C@]5(C)[C@H]4[C@@H](O)C[C@]3(C)[C@]2(C(=O)CO)O1,–,1.14% [at 35.3 µM]
COc1ccccc1NC(=O)c1cc2ccccc2cc1O,24.5 µM (active),–
CCC(=O)C1CC(C(C)C)CC=C1C (stereo not given),–,9.25%
COc1cc(C(=O)NCCCCCC(=O)O)cc(OC)c1OC,–,6.95% [at 35.3 µM]
CCN(CC)CCNC(=O)COc1ccc(OC)cc1,–,1.43% [at 35.3 µM]
Oc1c(I)cc(I)c2cccnc12,–,1.59% [at 35.3 µM]
O=C1C(=O)c2ccccc2C(O)=C1C1CCC(c2ccc(Cl)cc2)CC1 (stereo not given),–,5.6% [at 35.3 µM]
COc1cc(N)c(Cl)cc1C(=O)NC1CCN(CCCOc2ccc(F)cc2)CC1OC (stereo not given),2.39 µM (active),–
